# TDP1 cell noCPT: qHTS for Inhibitors of human tyrosyl-DNA phosphodiesterase 1 (TDP1): qHTS in cells in absence of CPT; DT40 Tdp1-/- hTDP1 cells, no CPT, ATP luminescence, 48 h; Potency, µM (top dose mostly 46.2 µM), without a hit: at the top dose activity change, negative = growth inhibition, most hits filed as inhibitors; 420,000 compounds, 15% hits; AID 686978, 2013; further: potency means the concentration at half of the fitted maximal effect; on the % scale 0 is the no-effect control and ±100 the full control effect; nearly all actives have a fitted effect of over 55% in size
#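 DT40 Tdp1-/-;hTDP1 cells, no CPT (DMSO vehicle only), 400 cells/well; compounds pin-transferred; ≥48 hr, 37 °C; CellTiter-Glo 30 min RT dark, luminescence read.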
# S-ASM inh: blocks human secretory acid sphingomyelinase; placental ASM, HMU-PC fluorogenic substrate, 60 min; Potency, µM (titrated, usually from 57.5 µM), for the others: top-dose activity change, negative = inhibition, actives largely listed as inhibitors; 340,000 compounds, 0.006% hits; AID 504937; further: potency means the concentration at half of the fitted maximal effect
# Target sequence (P17405 47-631 limits assumed): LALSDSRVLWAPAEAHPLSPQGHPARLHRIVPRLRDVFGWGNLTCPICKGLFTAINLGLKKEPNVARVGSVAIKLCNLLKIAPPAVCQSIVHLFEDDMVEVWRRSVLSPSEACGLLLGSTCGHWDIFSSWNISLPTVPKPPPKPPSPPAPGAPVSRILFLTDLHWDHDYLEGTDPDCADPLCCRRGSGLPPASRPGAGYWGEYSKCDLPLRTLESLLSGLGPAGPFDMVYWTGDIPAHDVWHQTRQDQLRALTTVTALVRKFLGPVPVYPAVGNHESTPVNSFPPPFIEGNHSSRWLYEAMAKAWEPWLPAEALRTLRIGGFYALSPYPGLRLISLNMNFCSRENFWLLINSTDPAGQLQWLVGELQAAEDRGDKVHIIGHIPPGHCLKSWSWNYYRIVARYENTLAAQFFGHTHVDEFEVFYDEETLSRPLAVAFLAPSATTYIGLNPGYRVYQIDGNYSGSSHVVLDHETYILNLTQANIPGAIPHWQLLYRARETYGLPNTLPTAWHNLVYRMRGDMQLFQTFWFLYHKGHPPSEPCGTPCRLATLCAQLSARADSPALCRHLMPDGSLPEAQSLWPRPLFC
#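 HMU-PC0 cleavage (9 uM final) by human placental ASM, 60 min at 37 °C following 10 min compound exposure at RT; stopped at pH 10, fluorescence Ex 386/Em 447 nm.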
# IL-1B inflam inh: blocks inflammasome-driven IL-1 beta release; 360,000 compounds, 4.7% hits; THP-1 LPS/ATP IL-1B secretion, AlphaLISA, 16 h; hits give low values; activity change, % at 57.5 µM; in the data active means activity change below about -50%; inconclusive means mostly about -30% to -49%; further: on the % scale 0 is the no-effect control and ±100 the full control effect
#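 THP-1 cells pretreated 1 hr with compounds (up to 57.5 uM final), then stimulated with LPS (250 ng/mL final) plus ATP (1.25 mM final); secreted IL-1B measured by AlphaLISA after 16 hr, decreased signal indicating inhibition.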
# TDP1 cell CPT: growth inhibition of DT40 Tdp1-/-;hTDP1 cells with camptothecin (screen for TDP1 inhibitors); Potency, µM (titrated, usually from 46.2 µM), for the others: top-dose activity change, negative = growth inhibition, usual class: inhibitors; AID 686979; 420,000 compounds, 12% hits; chicken DT40 Tdp1-/-;hTDP1 cells + 20 nM CPT, ATP luminescence, 48 h; further: potency means the concentration at half of the fitted maximal effect; on the % scale 0 is the no-effect control and ±100 the full control effect; nearly all actives have a fitted effect of over 55% in size
#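 Chicken DT40 Tdp1-/- cells complemented with human TDP1, 400 cells/well, exposed to compounds plus 20 nM camptothecin for at least 48 h at 37 C; viability read as ATP content by CellTiter-Glo luminescence.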
# TGFb SMAD3 inh: blocks TGF-b signaling. HepG2 CAGA-GFP TGF-b/SMAD3 reporter, GFP fluorescence, 18 h; TGF-beta stimulated, 500 pg/mL final. Potency, µM (highest dose often 46.1 µM), without a hit: top-dose activity, negative = inhibition, actives largely listed as inhibitors. 410,000 compounds, 1.2% hits; further: potency means the concentration at half of the fitted maximal effect; on the % scale 0 is the no-effect control and ±100 the full control effect; nearly all actives have a fitted effect of over 65% in size
#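 HEPG2 CAGA-GFP, 1000 cells/well; 2 h settle, 37 C; cpd via pin tool; TGF-b 500 pg/mL final; 18 h, 37 C; GFP imaging ex488/em500-530; %Activity normalised to -TGF-b and +DMSO controls; CRC fit, curve class.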
# HepG2 tox: HepG2 cytotoxicity, counter-screen for TGF-b inhibitors. 410,000 compounds, 0.76% hits. Potency, µM (series often up to 46.1 µM), for the others: top-dose activity change, negative = cytotoxicity, actives largely listed as cytotoxic. HepG2 CAGA-GFP viability, ATP luminescence, 18 h; further: potency means the concentration at half of the fitted maximal effect
#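 CellTiter-Glo luminescence gave cytotoxicity after 18 hours at 37 degrees C. The cells were HepG2 CAGA-GFP in 1% FBS DMEM, stimulated with 500 pg/mL TGF-beta after compound addition. %Activity was normalised to no-cell wells (complete cell-killing) and DMSO (no toxicity), and curves were fitted and classified.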
# * hit, by the source's call; i = inactive; ? = inconclusive; . = no result shown. Compounds with a hit are over-represented: about 19% of the library has one in this group of screens. Unless noted, the call rests on the fitted dose curve; in most records, active means well fitted curve in the direction sought with a large enough effect; inconclusive means small, poorly fitted or top-dose-only effect, or another doubt; inactive means no such curve, though single readings can be large; an effect the other way counts as inactive or inconclusive.
SMILES,TDP1 cell noCPT,S-ASM inh,IL-1B inflam inh,TDP1 cell CPT,TGFb SMAD3 inh,HepG2 tox
CCCCn1cc2c(c1-c1cccc(C)c1)c(=O)n(C)c(=O)n2C,?,-2%,24,?,-24%,1%
CCCN(C(=O)c1nn(-c2ccc(OC)c(Cl)c2)c(=O)c2c1c1ccccc1n2C)c1ccccc1F,-14%,.,.,-2%,-1%,-6%
CCOC(=O)c1c(C)n(C)c2ccc(O)c(CN(C)C)c12,18µM*,2%,-53*,21µM*,?,-17%
COCCN(CC(=O)NCc1ccc2c(c1)OCO2)C(=O)CCC(=O)Nc1nccs1,-1%,1%,2,-2%,-1%,4%
COc1ccc(N2CCN(Cc3cccn3-c3nnc(N4CCN(C5CCCCC5)CC4)s3)CC2)cc1,21µM*,.,.,21µM*,-2%,-15%
CCN(CC(=O)Nc1ccc(N2CCOCC2)cc1)C(=O)c1ccc(C#N)cc1,7%,0%,-6,-2%,1%,-7%
Cc1ccccc1Cc1c(C)nc2c(C(=O)N3CCN(Cc4ccc5c(c4)OCO5)CC3)cnn2c1C,18µM*,1%,?,?,-14%,-14%
CCn1c(CSc2nc3ccccc3s2)n[nH]c1=S,?,2%,16,?,?,9%
CCN(Cc1ccccc1)S(=O)(=O)c1c(C(=O)N2CCCC2)c(C)n(C)c1C,5%,0%,4,-17%,2%,1%
CSc1nnc(C)c(/C=C/Nc2ccc(C)cc2)n1,18µM*,-17%,-1,-15%,9%,-75%
CCCCCn1c(=O)[nH]c2cc(C(=O)NCc3ccc(F)cc3)ccc2c1=O,-17%,.,.,-17%,0%,7%
CCOc1ccc(C(=O)C[n+]2cccc3cc(C)ccc32)cc1,?,-2%,?,?,-17%,-14%
CCc1ccc(CN2CCC(Oc3cc(C(=O)NC4CC4)ccc3OC)CC2)cc1,15µM*,.,-4,-32%,-8%,-20%
CCOC(=O)CSc1n[nH]c(-c2cccnc2)n1,-16%,2%,-81*,6%,-5%,-35%
CCc1ccccc1NC(=O)C1CCN(C(=O)c2ccc([N+](=O)[O-])cc2)CC1,-24%,-1%,6,-2%,-11%,-8%
Cc1ccc2sc(NNC(=O)C3COc4ccccc4O3)nc2c1C (configuration not stated),?,11%,-11,26µM*,-19%,-26%
COc1cccc(C2=CC(c3cccc(OC)c3OC)n3nnnc3N2)c1 (configuration not stated),16µM*,16%,-18,12µM*,-12%,-40%
O=C1c2ccccc2-c2nc3ccccc3cc21,?,-5%,-6,?,33%,-4%
C(=C\c1cnc2ccccc2n1)/c1ccc2c(c1)OCO2,?,.,.,?,4%,-35%
COc1cc(C(=O)NCC(c2ccc3c(c2)OCO3)N2CCOCC2)cc(OC)c1OC (configuration not stated),?,.,.,12µM*,-8%,-13%
Cc1c(C(=O)NCc2ccc3c(c2)OCO3)sc(=O)n1Cc1ccc(S(=O)(=O)N(C)C)cc1,16µM*,.,-25,?,-27%,-1%
COC(=O)c1ccc(-n2c(C)cc(C(=O)COC(=O)C3=COCCO3)c2C)cc1,?,-3%,11,3%,0%,1%
O=C(NCC1CCN(Cc2cccc(Cl)c2)CC1)Nc1ccccc1Cl,?,-3%,-83*,-21%,0%,-31%
CCOC(=O)c1cc2c(=O)n3ccccc3nc2n(CC2CCCO2)c1=NC(C)=O (configuration not stated),-24%,i,-13,-4%,-3%,-17%
COc1ccc(OC)c(CNC(=O)C2CCCN(c3ncnc4c3nc3n4CCCCC3)C2)c1 (configuration not stated),?,2%,-1,?,-10%,-13%
SMILES,TDP1 cell noCPT,S-ASM inh,IL-1B inflam inh,TDP1 cell CPT,TGFb SMAD3 inh,HepG2 tox
COc1ccc(-n2c(=O)c3ccc(C(=O)NCc4ccc(C)cc4)cc3n(CC(=O)Nc3ccc(C)cc3)c2=O)cc1,21µM*,.,.,?,-23%,-31%
CCCNC(=O)c1cc(C2CCCN(C(=O)c3ccc4ccccc4c3)C2)on1 (configuration not stated),23µM*,.,16,18µM*,16%,-8%
CCOC(=O)CSc1nc2c([nH]c3ccccc32)c(=O)n1-c1ccc(OCC)cc1,-28%,.,.,-27%,2%,-10%
Cc1cc(C)c(S(=O)(=O)N2CCCCC2)c(C)c1N(C)S(=O)(=O)c1ccccc1,?,-3%,?,12µM*,?,-14%
CCN1C(=O)/C(=C/c2cccs2)SC1=Nc1ccc(OC)cc1,4.1µM*,-9%,-3,7.3µM*,7%,-12%
COc1cc(/C=C/C(=O)OCC(=O)NC(=O)NC2CCCCC2)ccc1OC(F)F,5%,-17%,-5,1%,-7%,-2%
CCCCOc1ccc(C(=O)NCCS(=O)(=O)N2CCN(c3ccccc3OC)CC2)cc1,7.3µM*,.,.,5.8µM*,?,-11%
Nc1nc2sc3c(c2c(=O)s1)CCCC3,0%,-2%,14,-27%,1%,-36%
CCOC(=O)C1=C(C)OC2(O)c3ccccc3C(=O)C12O (configuration not stated),21µM*,0%,-6,?,-15%,-2%
CCC(=O)N1CCc2cc(Br)cc(S(=O)(=O)N3CCC(C(=O)N(CC)CC)CC3)c21,?,.,.,0%,1%,1%
Cn1nc(C(=O)Nc2cc(Cl)ccc2N2CCCC2)c2ccccc2c1=O,?,-15%,30,?,-18%,-4%
O=C(C1CCCCC1)N1CCC2CC1c1cc(N3CCCCC3)ccc12 (configuration not stated),21µM*,.,51,18µM*,-17%,-19%
CCN(CC)CCn1nc2c3c(cccc3c1=O)-c1ccccc1-2,0.016µM*,1%,-99*,0.52µM*,?,-9%
CCC(=O)N1CCc2cc(S(=O)(=O)N(C)c3ccc(OC)cc3OC)ccc21,?,0%,-4,?,6%,-6%
NC(=S)N=Nc1c(O)[nH]c2cc(F)c(F)cc12,?,-3%,0,-10%,-4%,-5%
COc1ccc2[nH]c(=O)c(CN(C)C(=O)c3ccncc3)cc2c1,-3%,29%,-6,-6%,3%,3%
Cc1ccc(N2CC(NC(=O)C3CCCC3)CC2=O)cc1C (configuration not stated),-16%,.,.,-1%,-22%,-21%

# Source: PubChem
